Screens from PubChem BioAssay.
TDP1 cell CPT: qHTS for Inhibitors of human tyrosyl-DNA phosphodiesterase 1 (TDP1): qHTS in cells in presence of CPT; Potency, µM (doses to about 46.2 µM), inactives show at the highest dose activity change, negative = growth inhibition, usual class: inhibitors; AID 686979, 2013; 12% of 420,000 active; chicken DT40 Tdp1-/-;hTDP1 cells + 20 nM CPT, ATP luminescence, 48 h; further: potency means the concentration at half of the fitted maximal effect; nearly all actives have a fitted effect of over 55% in size
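Chicken DT40 Tdp1-/- cells stably complemented with human TDP1 were seeded at 400 cells/well in medium containing 20 nM camptothecin, exposed to pin-transferred compounds, and grown at 37 °C for at least 48 hr. Viability was read as ATP luminescence.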
TDP1 cell noCPT: qHTS for Inhibitors of human tyrosyl-DNA phosphodiesterase 1 (TDP1): qHTS in cells in absence of CPT. DT40 Tdp1-/- hTDP1 cells, no CPT, ATP luminescence, 48 h. Potency, µM (doses to about 46.2 µM), for inactives: top-dose activity change, negative = growth inhibition, hits mostly inhibitors. 15% of 420,000 active; further: potency means the concentration at half of the fitted maximal effect; nearly all actives have a fitted effect of over 55% in size
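DT40 Tdp1-/-;hTDP1 cells, no CPT (DMSO vehicle only), 400 cells/well; compounds pin-transferred; ≥48 hr, 37 °C; CellTiter-Glo 30 min RT dark, luminescence read.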
HT1080 IDH1KD tx: qHTS for induction of synthetic lethality in tumor cells producing 2HG: qHTS for the HT-1080-IDH1KD cell line | HT-1080 IDH1 knockdown viability, ATP luminescence, 48 h | 2% of 360,000 active | Potency, µM (series often up to 46.1 µM), without a hit: top-dose activity, negative = toxicity, hits mostly cytotoxic;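 further: potency means the concentration at half of the fitted maximal effect; 0% = DMSO wells and -100% = cell-free medium wells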
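Using the IDH1-knockdown HT-1080 line run in the same batch and compound series as the NT line, viability after 48 h at 37 °C was determined by CellTiter-Glo luminescence and expressed as % activity.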
IL1B secr inh: qHTS for Inhibitors of Inflammasome Signaling: IL-1-beta AlphaLISA Primary Screen; THP-1 LPS/ATP IL-1B secretion, AlphaLISA, 16 h; stronger effect = lower value; activity change, % at 57.5 µM; 4.7% of 360,000 active; AID 743279, 2014; in the data active means activity change below about -50%; inconclusive means mostly about -30% to -49%
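Secreted IL-1B measured by AlphaLISA bead assay after 16 h compound exposure of THP-1 cells; compounds (final up to 57.5 uM) added 1 h before LPS (250 ng/mL) and ATP (1.25 mM) stimulation; lower signal means less secretion.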
HT1080NT lethal: qHTS for induction of synthetic lethality in tumor cells producing 2HG: qHTS for the HT-1080-NT fibrosarcoma cell line; HT-1080-NT fibrosarcoma viability, CellTiter-Glo ATP luminescence, 48 h; Potency, µM (series often up to 46.1 µM), for inactives: top-dose activity, negative = less viability, most hits filed as cytotoxic; 1.6% of 360,000 active; AID 686970, 2013;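 further: NT is the 2HG producing partner of a matched IDH1 knockdown line; potency means the concentration at half of the fitted maximal effect; 0% = DMSO-treated cells and -100% = media-only wells without cells; nearly all actives have a fitted effect of over 55% in size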
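Compounds were tested in concentration-response format on HT-1080-NT cells for 48 hours at 37 degrees C. Cell viability came from CellTiter-Glo luminescence; curves were classified by r2, response magnitude and activity.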
ELG1 repair inh: qHTS screen for small molecules that inhibit ELG1-dependent DNA repair in human embryonic kidney (HEK293T) cells expressing luciferase-tagged ELG1 | 2.3% of 330,000 active | Potency, µM (series often up to 46.1 µM), without a hit: top-dose activity change, negative = inhibition, actives largely listed as inhibitors | HEK293T ELG1-luciferase reporter, luminescence, 16 h; DNA damage induced by 5-fluorouridine; further: potency means the concentration at half of the fitted maximal effect; nearly all actives have a fitted effect of over 55% in size
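Cells (2,000 per well) received 5-fluorouridine plus test compound or DMSO and were incubated 16 hr at 37 °C, 5% CO2. Luciferase activity was read by luminescence 30 min after ONE-Glo addition; signal suppression marked inhibition of damage-induced ELG1 function.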
* = called active by the depositor; ? = inconclusive; . = no result shown; [ ] = another dose, or the depositor's remark. Most compounds without a hit are left out; they make up all but 19% or so of the library. Unless noted, the call rests on the fitted dose curve; in most records, active means well fitted curve in the direction sought with a large enough effect; inconclusive means small, poorly fitted or top-dose-only effect, or another doubt; inactive means no such curve, though single readings can be large; an effect the other way counts as inactive or inconclusive. Unless noted, on the % scale 0 is the no-effect control and ±100 the full control effect.

SMILES | TDP1 cell CPT | TDP1 cell noCPT | HT1080 IDH1KD tx | IL1B secr inh | HT1080NT lethal | ELG1 repair inh
Cc1ccc(-n2nc3cc(C)c(NC(=O)c4ccc(-c5ccccc5)o4)cc3n2)cc1 | -2.0% | -2.9% | . | . | . | .
OC(CN1CCCCC1)Cn1c(C(F)(F)F)nc2ccccc21 (stereo not given) | -0.8% | 11.6% | 15.8% | 8.2 | 13.9% | 1.5%
CCN(C[C@H]1N[C@@](CC)(C(=O)OC)[C@H]2C(=O)N(Cc3ccccc3)C(=O)[C@@H]12)S(=O)(=O)c1ccc(F)cc1 | ? | 20.6µM* | 4.2% | -15.7 | 2.0% | ?
COc1ccc(/C=N/NC(=O)c2ccoc2C)cc1OC | -6.2% | -3.8% | 29.4% | 4.9 | 27.6% | ?
Cc1cc(C)n(-c2nc(NCCO)c3c4c(sc3n2)CCCC4)n1 | ? | ? | -9.4% | -5.2 | -7.5% | ?
Cc1ccc(SCC(=O)N(C)CC(=O)Nc2cccc(F)c2)c(C)c1 | -22.2% | ? | -1.2% | -52.9* | 1.0% | 17.5%
CCc1nc2c(OCc3ccccc3C(=O)OC)cccn2c1N(C)C(=O)c1cccs1 | ? | 29.1µM* | -25.0% | 4.2 | -26.3% | .
C/C(=N\NC(=S)Nc1ccc(C(C)C)cc1)c1ccc2c(c1)OCO2 | ? | 23.1µM* | -27.4% | -16.6 | -23.1% | -2.7%
O=C(NCC1CCCN1S(=O)(=O)c1cccs1)c1ccc(F)cc1 (stereo not given) | ? | ? | -22.0% | 7.6 | -3.0% | 0.5%
CCNc1nc(OC)nc(N(OC)S(=O)(=O)c2ccc(C)cc2)n1 | -9.9% | 0.6% | 2.5% | -15.2 | 4.3% | ?
CC(C)(CNC(=O)c1ccc(S(=O)(=O)Nc2cccc(C(F)(F)F)c2)cc1)N1CCOCC1 | ? | ? | -10.9% | 12.0 | 0.3% | -1.0%
CCN(Cc1nc2ccccc2c(=O)[nH]1)C(=O)COc1ccccc1Cc1ccccc1 | 4.61µM* | 4.11µM* | ? | -67.0* | ? | -13.1%
CC1=NN(C(N)=S)C(=O)C1N=Nc1ccc(O)cc1 (stereo not given) | -20.5% | 25.9µM* | -21.6% | 49.1 | -14.0% | 2.5%
OC(c1ccc(F)c(F)c1)c1nc(-c2ccoc2)cs1 (stereo not given) | ? | ? | -8.7% | -16.4 | -2.0% | .
CC(C)(C)c1nc(NCCN2CCOCC2)c2nnn(Cc3ccccc3Cl)c2n1 | 10µM* | 10µM* | 9.1% | -8.6 | 11.7% | 2.5%
Cc1ccc(C)c(NC(=O)c2ccc3c(c2)CCN3S(C)(=O)=O)c1 | ? | ? | 12.3% | -13.0 | 8.4% | .
Oc1ccc(C[C@H]2CNCCN2CCc2cccc3ccccc23)cc1 | ? | ? | -10.6% | -29.3 | -25.3% | 7.8%
Cc1ccc(C(=O)N(Cc2nc3ccccc3c(=O)[nH]2)C2CCCC2)cc1 | 13µM* | ? | ? | -21.6 | -9.4% | -2.3%
O=C(CCCSc1nc2ccccc2c(=O)[nH]1)c1ccc(F)cc1 | 11.6µM* | ? | -14.8% | 0.0 | -6.3% | -15.6%
COc1ccccc1N1CCN(C(=O)c2oc3ccc(Br)cc3c2C)CC1 | 2.91µM* | 7.31µM* | ? | 23.0 | ? | ?
CCn1c(SCC(=O)Nc2cccc(NC(=O)c3ccco3)c2)nnc1-c1cccs1 | ? | 16.4µM* | -4.1% | -12.6 | -2.2% | ?
Cc1ccc2nc(-c3cccc(NS(C)(=O)=O)c3)cc(-c3ccccc3)c2c1 | ? | ? | -21.8% | -100.5* | -1.7% | ?
O=C(O)Cc1ccc(NS(=O)(=O)c2ccc3c(c2)OCCO3)cc1 | 2.5% | -2.1% | 10.9% | 15.5 | 10.9% | .
